This is part of a sample that, as a whole, favours compounds with a hit. Of some 83,000 tested, about 20% had one in any assay.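 48-hour exposure, single concentration, 96-well plates; percent growth endpoint where 0 means no net growth. Active: below 10.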 The source made the active and inactive calls.
Tested on: MDA-MB-468 breast
Assay: NCI-60 one-dose screen, 48 h (100 = growth as untreated, 0 = no growth, -100 = all killed)
Details: 10 µM unless noted

Row | SMILES | growth
1 | O=C(CSc1nnc2sc(Nc3cccc(Cl)c3)nn12)c1ccc(F)cc1 | 89.5% (inactive)
2 | Brc1ccc2[nH]cc(-c3nc(-c4c[nH]c5ccncc45)cs3)c2c1 | -71.4% (active)
3 | C/C(C=O)=C\c1ccc2c(c1)OCO2 | 94.8% (inactive)
4 | Nc1ccc2ccc(NS(=O)(=O)N3CCCCC3)cc2c1 | 7.79% (active)
5 | O=C1c2ccc3c4c(ccc(c24)C(=O)N1CCCCO)C(=O)N(CCCCO)C3=O | -29.2% (active)
6 | CCCCCCN1CSC(=S)N(CCCCCC)C1 | 89% (inactive)
7 | O=C(O)COc1ccc(-c2cssc2=S)cc1 | 99.5% (inactive)
8 | COc1ccc(-n2c(=S)sc3c(Cl)nc(C)nc32)c(OC)c1 | -19.6% (active)
9 | FC(F)(F)c1cc(CNc2ncc(Br)c(Cl)n2)cc(C(F)(F)F)c1 | 93.2% (inactive)
10 | COc1cccc(Nc2nccc(Nc3ccc4[nH]ncc4c3)n2)c1 | -45.5% (active)
11 | COc1cc(CNC(=O)/C=C/C=C/c2ccc3c(c2)OCO3)ccc1OCc1cn(-c2ccc(Cl)c(Cl)c2)nn1 | -68.1% (active)
12 | CCc1ccc(-c2ccc(NC3CCCCCC3)nn2)cc1S(N)(=O)=O | 102% (inactive)
13 | CN1CCN(CCCN2c3ccccc3Sc3ccc(C(F)(F)F)cc32)CC1 | -2.21% (active)
14 | COc1ccc(-c2cnnn2-c2nonc2-n2cccc2)cc1 | 4.28% (active)
15 | CCN(C(=O)c1cc2ncccc2[nH]1)[C@H]1CCC[C@@H](NCc2cccc(F)c2)C1 | 107% (inactive)
16 | COc1ccc(-c2cn[nH]c2-c2cc(OC)c(OC)c(OC)c2)cc1OCc1ccccc1 | -5.94% (active)
17 | CCN(CC)CCOC(=O)Nc1c(C(C)C)cccc1C(C)C | 97.3% (inactive)
18 | CC(=O)N1N=C(c2ccc(Cl)cc2)CC1c1sc(Cl)nc1Cl (stereo not given) | 74.9% (inactive)
19 | CCCCOc1ccc(NC(=O)n2nc(NC(C)=O)c3cc(NC(C)=O)ccc32)cc1 | 111% (inactive)
20 | NS(=O)(=O)c1nnc(/N=C/c2c(O)[nH]c3ccccc23)s1 | 109% (inactive)

Row | SMILES | growth
21 | Cc1ccc(NC(=O)Cn2c(Br)nc3c2c(=O)n(C)c(=O)n3C)cc1 | 10.4% (inactive)
22 | COc1cc(N2CCC(N3CCN(C)CC3)CC2)ccc1Nc1ncnc(Nc2ccccc2S(=O)(=O)C(C)C)n1 | 110% (inactive)
23 | Cc1cc(NC(=O)c2cccc(C(F)(F)F)c2)ccc1-n1ccc2c(NC(=O)c3ccccc3)nccc21 | 111% (inactive)
24 | COc1ccc(-n2c(-c3ccc(NC(=O)CCCl)cc3)nnc2-c2cc(OC)c(OC)c(OC)c2)cc1 | -11.1% (active)
25 | c1ccc(CCNc2ncnc3[nH]ncc23)cc1 | 70.9% (inactive)
26 | C=C1C(=O)O[C@H]2[C@H]1CC/C(COC(=O)NCc1c[nH]c3ccc(Br)cc13)=C\CC[C@@]1(C)O[C@@H]21 | -58% (active)
27 | C#CCOC(=O)/C=C/c1cn(-c2ccccc2)nc1-c1ccc(OC)cc1 | 101% (inactive)
28 | CCCCC(=O)c1ccco1 | 95.1% (inactive)
29 | C[N+]1=C(/C=C\C=C\c2ccccc2)C(C)(C)c2ccccc21 | -14.9% (active)
30 | CN(C)c1nc(-c2ccco2)n2nc(-c3ccco3)cc2n1 | -22.1% (active)
31 | Cc1nnc(N/N=C/c2ccc([N+](=O)[O-])o2)[nH]c1=O | 31.2% (inactive)
32 | O=C(Nc1ccc(-n2cc(-c3ccncc3)c(-c3ccc(O)c(Cl)c3)n2)cc1)Nc1cc(C(F)(F)F)cc(C(F)(F)F)c1 | 37.1% (inactive)
33 | CCCCCCCCCCCCOc1ccccc1C=O | 91.3% (inactive)
34 | CCNCCCn1c2c(c3ccc(F)cc3c1=O)C(=O)c1cc(OC)cnc1-2 | -75.7% (active)
35 | CCSc1nc(-c2ccc(F)cc2)c(C#N)c(=O)[nH]1 | 91.4% (inactive)
36 | CC(=O)OCC(=O)O[C@@H]1C[C@]2(C(C)C)O[C@@]1(C)[C@@H]1CC[C@@H](C)[C@H]1[C@@H]2OC(=O)/C=C/c1ccccc1 | 83.7% (inactive)
37 | O=C(CCN1CCCCC1)c1ccc2ccccc2c1 | 92.1% (inactive)
38 | O=C(Nc1ccc(OS(=O)(=O)c2ccc(F)cc2)cc1)C12CC3CC(CC(C3)C1)C2 | 39.4% (inactive)
39 | COc1ccc(CN2CCc3c(Cl)nc(N)nc3C2=O)c(OC)c1 | 12% [100 µM] (inactive)
40 | COc1ccc(-c2nnc(SC/C(=N\O)c3ccccc3)o2)cc1 | 97% (inactive)

— PubChem BioAssay (NCI)
